Values without a mark were called inactive. Records with an inconclusive call do not appear. Where a call stands in place of a potency, no number is given. The source made the active and inactive calls. Unless noted, the call rests on the fitted dose curve; in most records, active means well fitted curve in the direction sought with a large enough effect in the repeat runs; inconclusive means weak or mixed curves; inactive means no such curve, though single readings can be large; an effect the other way counts as inactive or inconclusive.
Key:
[1] = target: Thyrotropin-releasing hormone receptor (Homo sapiens) (UniProt P34981); experiment: qHTS assay to identify small molecule agonists of the thyrotropin-releasing hormone receptor (TRHR) signaling pathway (AID 1346891; calls by dose curve;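 further: HEK293 cells expressing TRHR with calcium dye readout; series mostly up to about 58 µM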)
Thyrotropin-releasing hormone receptor (Homo sapiens), sequence (P34981 whole entry, looked up): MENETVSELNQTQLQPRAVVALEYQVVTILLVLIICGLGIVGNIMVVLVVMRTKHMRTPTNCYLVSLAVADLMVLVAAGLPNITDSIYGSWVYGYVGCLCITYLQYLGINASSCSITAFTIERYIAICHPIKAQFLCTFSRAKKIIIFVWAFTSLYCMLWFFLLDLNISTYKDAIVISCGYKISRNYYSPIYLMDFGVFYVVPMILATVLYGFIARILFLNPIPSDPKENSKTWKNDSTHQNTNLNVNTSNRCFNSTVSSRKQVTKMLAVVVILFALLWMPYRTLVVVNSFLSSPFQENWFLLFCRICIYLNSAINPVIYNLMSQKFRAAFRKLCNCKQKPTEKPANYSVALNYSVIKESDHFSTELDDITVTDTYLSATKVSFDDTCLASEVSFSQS
Outline: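 Overnight-plated (18 h, 37 °C, 5% CO2) TRHR-Hek293 cells; 2 h calcium dye at 37 °C; compound in DMSO; 3-min kinetic fluorescence read.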

[2] = Human pregnane X receptor (PXR) small molecule agonists, qHTS cell viability counter screen (AID 1346977); further: nearly all actives have a fitted effect of over 50% in size; further: potency means the concentration at half of the fitted maximal effect
Outline: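 After a 5hr pre-incubation, PXR-Luc HepG2 cells received compounds plus positive control in DMSO and were kept 24hr at 37C. Cell viability was quantified by fluorescence from CellTiter-Fluor added for the final hour.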

[3] = Caspase-3/7 induction in HepG2 cells by small molecules, qHTS assay (AID 1346978); further: nearly all actives have a fitted effect of over 15% in size
Outline: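 Caspase-3/7 induction was measured by Caspase-Glo 3/7 luminescence (30 min, room temperature) after a 17 hr compound exposure of wild-type HepG2 cells seeded at 2,000 per well and pre-incubated 5 hr.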

[4] = Caspase-3/7 induction in CHO-K1 cells by small molecules, qHTS cell viability counter screen (AID 1346979); further: nearly all actives have a fitted effect of over 35% in size
Outline: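 Multiplexed with Caspase-Glo 3/7 in CHO-K1 cells, this counter screen added CellTiter-Fluor after 16hr of compound exposure and recorded fluorescence 1hr later.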

[5] = Caspase-3/7 induction in HepG2 cells by small molecules, qHTS cell viability counter screen (AID 1346981); further: series mostly up to about 92 µM; nearly all actives have a fitted effect of over 30% in size
Outline: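 The parent HepG2 line is plated at 2,000 cells per well and rested 5 hr before compound pinning from DMSO stocks. Following a 16-hr treatment at 37 C, a fluorogenic live-cell substrate (CellTiter-Fluor) reports viability after 1 hr.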

[6] = target: Nuclear receptor subfamily 1 group I member 2 (Homo sapiens) (UniProt O75469); experiment: Human pregnane X receptor (PXR) small molecule agonists, qHTS assay (AID 1346982); further: nearly all actives have a fitted effect of over 35% in size; further: potency means the concentration at half of the fitted maximal effect
Nuclear receptor subfamily 1 group I member 2 (Homo sapiens), sequence (O75469 whole entry, looked up): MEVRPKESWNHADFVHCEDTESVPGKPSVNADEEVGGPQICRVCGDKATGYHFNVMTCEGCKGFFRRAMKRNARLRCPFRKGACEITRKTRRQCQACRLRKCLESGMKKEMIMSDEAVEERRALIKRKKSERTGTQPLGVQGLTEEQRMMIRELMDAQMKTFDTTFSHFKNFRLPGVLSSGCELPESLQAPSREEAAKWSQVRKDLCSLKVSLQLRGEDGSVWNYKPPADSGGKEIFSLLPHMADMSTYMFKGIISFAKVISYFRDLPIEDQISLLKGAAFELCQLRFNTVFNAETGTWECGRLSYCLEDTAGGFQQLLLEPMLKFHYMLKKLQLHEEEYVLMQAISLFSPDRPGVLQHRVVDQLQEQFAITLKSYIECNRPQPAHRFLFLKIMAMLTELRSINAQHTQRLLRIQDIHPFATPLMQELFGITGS
Outline: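 After plating in 5% charcoal-stripped FBS and a 5 hr rest, PXR-Luc HepG2 cells received compounds in DMSO. Following 24 hr at 37 C, ONE-Glo was added and light output read.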

[7] = target: Cytochrome P450 2D6 (Homo sapiens) (UniProt P10635); experiment: Cytochrome P450 Family 2 Subfamily D Member 6 (CYP2D6) small molecule antagonists: luciferase reporter qHTS assay (AID 1671196); further: nearly all actives have a fitted effect of over 50% in size; further: potency means the concentration at half of the fitted maximal effect
Cytochrome P450 2D6 (Homo sapiens), sequence (P10635 whole entry, looked up): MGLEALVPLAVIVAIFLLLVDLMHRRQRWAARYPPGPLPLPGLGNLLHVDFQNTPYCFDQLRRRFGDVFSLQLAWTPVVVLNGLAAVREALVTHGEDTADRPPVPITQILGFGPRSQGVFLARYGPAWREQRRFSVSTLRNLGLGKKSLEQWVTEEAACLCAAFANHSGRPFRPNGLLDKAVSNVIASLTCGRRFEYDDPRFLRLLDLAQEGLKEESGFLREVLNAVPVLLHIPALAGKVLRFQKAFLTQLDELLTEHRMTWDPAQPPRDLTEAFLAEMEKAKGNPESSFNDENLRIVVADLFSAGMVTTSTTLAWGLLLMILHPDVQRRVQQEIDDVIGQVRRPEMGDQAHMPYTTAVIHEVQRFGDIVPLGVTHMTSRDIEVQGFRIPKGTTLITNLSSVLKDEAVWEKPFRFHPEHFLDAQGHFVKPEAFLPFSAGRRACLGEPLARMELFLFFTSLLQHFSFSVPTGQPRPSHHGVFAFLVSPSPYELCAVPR
Outline: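 Quantitative HTS of Tox21 chemicals against CYP2D6 using a luminescent proluciferin substrate. After NADPH addition, 1 h room-temperature reaction; luminescence recorded 20 min post detection reagent.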

[8] = target: Cytochrome P450 2C19 (Homo sapiens) (UniProt P33261); experiment: Cytochrome P450 Family 2 Subfamily C Member 19 (CYP2C19) small molecule antagonists: luciferase reporter qHTS assay (AID 1671197); further: nearly all actives have a fitted effect of over 65% in size; further: potency means the concentration at half of the fitted maximal effect
Cytochrome P450 2C19 (Homo sapiens), sequence (P33261 whole entry, looked up): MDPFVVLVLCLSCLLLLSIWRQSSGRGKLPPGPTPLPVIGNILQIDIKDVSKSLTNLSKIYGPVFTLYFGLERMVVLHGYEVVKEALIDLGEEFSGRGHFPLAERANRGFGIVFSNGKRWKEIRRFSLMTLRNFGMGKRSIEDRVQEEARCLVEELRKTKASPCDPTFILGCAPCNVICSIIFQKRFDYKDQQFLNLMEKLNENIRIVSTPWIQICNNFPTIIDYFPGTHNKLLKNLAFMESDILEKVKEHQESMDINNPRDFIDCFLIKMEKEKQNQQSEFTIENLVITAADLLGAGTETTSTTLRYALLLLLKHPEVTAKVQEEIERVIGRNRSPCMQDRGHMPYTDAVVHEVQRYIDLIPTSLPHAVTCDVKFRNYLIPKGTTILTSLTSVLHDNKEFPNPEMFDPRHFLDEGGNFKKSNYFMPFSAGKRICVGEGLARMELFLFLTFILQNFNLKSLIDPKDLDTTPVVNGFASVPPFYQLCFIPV
Outline: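 Relative luminescence units recorded 20 min after the detection reagent stopped a 1 h, 37C CYP2C19 reaction on proluciferin substrate, which was started by NADPH regeneration following 10 min room-temperature compound preincubation; ketoconazole positive control.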

[9] = target: Cytochrome P450 1A2 (Homo sapiens) (UniProt P05177); experiment: Cytochrome P450 Family 1 Subfamily A Member 2 (CYP1A2) small molecule antagonists: luciferase reporter qHTS assay (AID 1671199); further: nearly all actives have a fitted effect of over 50% in size; further: potency means the concentration at half of the fitted maximal effect
Cytochrome P450 1A2 (Homo sapiens), sequence (P05177 whole entry, looked up): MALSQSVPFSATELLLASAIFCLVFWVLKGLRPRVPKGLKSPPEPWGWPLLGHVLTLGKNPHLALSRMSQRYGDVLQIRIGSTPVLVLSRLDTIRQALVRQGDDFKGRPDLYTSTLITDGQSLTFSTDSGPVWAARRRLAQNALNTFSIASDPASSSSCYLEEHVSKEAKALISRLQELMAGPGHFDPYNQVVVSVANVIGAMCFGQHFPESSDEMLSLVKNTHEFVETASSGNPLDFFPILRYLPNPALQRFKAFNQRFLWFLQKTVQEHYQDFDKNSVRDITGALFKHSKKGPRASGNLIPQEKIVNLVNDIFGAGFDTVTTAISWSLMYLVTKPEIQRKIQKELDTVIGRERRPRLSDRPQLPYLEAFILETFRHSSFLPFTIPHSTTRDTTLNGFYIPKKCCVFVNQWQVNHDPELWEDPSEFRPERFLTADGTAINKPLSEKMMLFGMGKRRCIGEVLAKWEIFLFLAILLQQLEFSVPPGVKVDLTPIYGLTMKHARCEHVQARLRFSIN
Outline: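 Quantitative high-throughput format using the P450-Glo CYP1A2 system. Reaction initiated by NADPH regeneration solution, 1 h at room temperature, then stopped with detection reagent; luminescence measured 20 min later.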

[10] = target: Voltage-gated inwardly rectifying potassium channel KCNH2 (Homo sapiens) (UniProt Q12809); experiment: Human Ether-a-go-go-Related Gene (hERG) channel small molecule antagonists: fluorescence cell-based qHTS assay (AID 1671200); further: nearly all actives have a fitted effect of over 50% in size; further: potency means the concentration at half of the fitted maximal effect
Voltage-gated inwardly rectifying potassium channel KCNH2 (Homo sapiens), sequence (Q12809 whole entry, looked up): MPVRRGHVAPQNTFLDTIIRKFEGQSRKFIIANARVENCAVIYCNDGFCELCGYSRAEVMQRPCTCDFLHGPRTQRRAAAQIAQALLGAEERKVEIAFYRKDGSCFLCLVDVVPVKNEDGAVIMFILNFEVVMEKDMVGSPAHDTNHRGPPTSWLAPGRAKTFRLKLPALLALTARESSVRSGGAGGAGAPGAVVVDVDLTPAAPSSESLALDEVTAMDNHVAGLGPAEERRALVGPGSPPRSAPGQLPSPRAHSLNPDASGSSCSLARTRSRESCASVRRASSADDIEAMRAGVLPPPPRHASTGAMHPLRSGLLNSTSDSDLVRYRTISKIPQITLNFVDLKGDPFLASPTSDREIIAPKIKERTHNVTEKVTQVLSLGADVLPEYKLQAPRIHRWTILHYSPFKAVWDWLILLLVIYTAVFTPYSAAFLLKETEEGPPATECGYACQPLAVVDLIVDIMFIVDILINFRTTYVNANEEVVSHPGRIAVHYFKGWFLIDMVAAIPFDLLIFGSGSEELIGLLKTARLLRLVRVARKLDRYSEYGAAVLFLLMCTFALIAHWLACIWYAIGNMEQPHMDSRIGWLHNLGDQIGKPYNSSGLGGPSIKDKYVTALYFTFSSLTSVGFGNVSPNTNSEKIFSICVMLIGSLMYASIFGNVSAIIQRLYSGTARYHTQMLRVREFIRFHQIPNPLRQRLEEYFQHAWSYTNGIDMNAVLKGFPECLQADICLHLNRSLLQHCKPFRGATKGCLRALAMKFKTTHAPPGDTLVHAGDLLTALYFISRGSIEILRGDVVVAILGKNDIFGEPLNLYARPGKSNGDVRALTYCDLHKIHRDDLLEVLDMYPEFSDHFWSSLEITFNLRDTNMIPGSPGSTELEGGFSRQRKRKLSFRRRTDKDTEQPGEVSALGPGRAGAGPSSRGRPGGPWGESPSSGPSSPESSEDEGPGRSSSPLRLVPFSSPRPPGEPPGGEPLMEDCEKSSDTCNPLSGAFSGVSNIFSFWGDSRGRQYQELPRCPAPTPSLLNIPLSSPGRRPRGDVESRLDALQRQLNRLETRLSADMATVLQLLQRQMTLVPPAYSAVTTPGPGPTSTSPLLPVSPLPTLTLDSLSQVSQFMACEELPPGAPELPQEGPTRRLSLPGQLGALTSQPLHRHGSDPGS
Outline: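 Cell line hERG-U2OS; dye FluxOR II, 1 h RT dark; Tl+ stimulus; ex 480/em 540 nm, read each second for 2 min.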

[11] = target: Cytochrome P450 3A4 (Homo sapiens) (UniProt P08684); experiment: Cytochrome P450 Family 3 Subfamily A Member 4 (CYP3A4) small molecule antagonists: luciferase reporter qHTS assay (AID 1671201)
Cytochrome P450 3A4 (Homo sapiens), sequence (P08684 whole entry, looked up): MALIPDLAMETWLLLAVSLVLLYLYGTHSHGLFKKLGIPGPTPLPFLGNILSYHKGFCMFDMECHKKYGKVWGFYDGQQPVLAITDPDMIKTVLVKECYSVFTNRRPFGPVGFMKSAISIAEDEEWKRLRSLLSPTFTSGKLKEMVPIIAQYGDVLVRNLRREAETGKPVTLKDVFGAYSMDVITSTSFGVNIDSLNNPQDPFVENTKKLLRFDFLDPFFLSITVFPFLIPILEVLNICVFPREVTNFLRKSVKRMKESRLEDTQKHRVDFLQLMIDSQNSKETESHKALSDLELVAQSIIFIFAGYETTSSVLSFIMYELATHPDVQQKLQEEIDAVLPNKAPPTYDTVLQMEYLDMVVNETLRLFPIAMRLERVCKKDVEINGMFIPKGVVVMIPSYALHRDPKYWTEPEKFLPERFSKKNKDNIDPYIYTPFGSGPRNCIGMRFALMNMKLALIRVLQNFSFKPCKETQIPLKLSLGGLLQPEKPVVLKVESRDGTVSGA
Outline: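 Room-temperature assay throughout: 10 min compound–enzyme/substrate preincubation, 1 h reaction after NADPH regeneration solution, 20 min detection. Luciferin formed from proluciferin substrate is quantified by luminescence.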

[12] = target: Cytochrome P450 2C9 (Homo sapiens) (UniProt P11712); experiment: Cytochrome P450 Family 2 Subfamily C Member 9 (CYP2C9) small molecule antagonists: luciferase reporter qHTS assay (AID 1671198); further: nearly all actives have a fitted effect of over 50% in size; further: potency means the concentration at half of the fitted maximal effect
Cytochrome P450 2C9 (Homo sapiens), sequence (P11712 whole entry, looked up): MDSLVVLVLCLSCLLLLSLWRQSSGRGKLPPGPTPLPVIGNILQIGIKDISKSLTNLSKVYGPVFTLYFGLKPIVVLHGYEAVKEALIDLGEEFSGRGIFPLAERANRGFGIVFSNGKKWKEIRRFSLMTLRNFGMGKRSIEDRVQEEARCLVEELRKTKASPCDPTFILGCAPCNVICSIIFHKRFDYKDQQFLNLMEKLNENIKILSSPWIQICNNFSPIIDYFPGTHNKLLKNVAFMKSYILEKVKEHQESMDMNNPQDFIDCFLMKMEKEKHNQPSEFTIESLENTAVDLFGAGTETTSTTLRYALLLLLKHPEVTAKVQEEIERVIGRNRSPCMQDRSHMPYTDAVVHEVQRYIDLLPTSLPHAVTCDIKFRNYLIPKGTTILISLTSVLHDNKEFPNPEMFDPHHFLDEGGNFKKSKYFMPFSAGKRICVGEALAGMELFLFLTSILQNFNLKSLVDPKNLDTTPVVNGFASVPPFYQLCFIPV
Outline: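 Enzyme-substrate mix preincubated with compound 10 min at room temperature; reaction started with NADPH regeneration solution, 1 h 37C. Luminescent luciferin product read after 20 min detection reagent.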

[13] = Caspase-3/7 induction in CHO-K1 cells by small molecules, qHTS assay (AID 1346980); further: nearly all actives have a fitted effect of over 15% in size
Outline: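 Luminescent Caspase-Glo 3/7 read (30min, room temperature) quantified apoptosis induction. Cells were wild-type CHO-K1, treated with compound for 17hr at 37 C and 5% CO2.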

[14] = target: Nuclear receptor subfamily 1 group I member 2 (Rattus norvegicus) (UniProt Q9R1A7); experiment: Rat pregnane X receptor (rPXR) activation by small molecules, qHTS assay (AID 1346983); conditions: rPXR luciferase reporter cells, One-Glo luminescence, 24 h; hits give high values; further: nearly all actives have a fitted effect of over 20% in size
Nuclear receptor subfamily 1 group I member 2 (Rattus norvegicus), sequence (Q9R1A7 whole entry, looked up): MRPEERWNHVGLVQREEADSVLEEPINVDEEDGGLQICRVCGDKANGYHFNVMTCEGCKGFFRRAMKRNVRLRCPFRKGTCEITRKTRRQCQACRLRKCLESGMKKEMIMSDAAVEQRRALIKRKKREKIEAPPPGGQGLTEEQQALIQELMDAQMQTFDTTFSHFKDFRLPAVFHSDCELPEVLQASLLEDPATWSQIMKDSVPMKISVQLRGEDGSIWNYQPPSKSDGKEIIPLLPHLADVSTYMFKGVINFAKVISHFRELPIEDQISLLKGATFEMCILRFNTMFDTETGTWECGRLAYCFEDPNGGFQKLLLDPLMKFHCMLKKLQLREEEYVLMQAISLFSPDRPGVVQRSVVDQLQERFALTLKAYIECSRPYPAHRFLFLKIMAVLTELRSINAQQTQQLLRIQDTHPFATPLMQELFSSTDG
Outline: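 Luminescent readout (One-Glo luciferase, 30 min room temperature) followed 24 hr compound treatment at 37 C of rPXR cells plated 2,000 per well and preincubated 5hr; qHTS format with compounds delivered in DMSO.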

[15] = target: Nuclear receptor subfamily 1 group I member 2 (Homo sapiens) (UniProt O75469); experiment: Human pregnane X receptor (PXR) activation by small molecules, qHTS assay (AID 1346985); further: nearly all actives have a fitted effect of over 40% in size; further: potency means the concentration at half of the fitted maximal effect
Outline: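 DPX-2 cells (HepG2 co-transfected with a PXR response element and a CYP3A4-promoter luciferase construct) were seeded at 2,000 per well, rested 5 hr at 37C, then exposed to DMSO-dissolved compounds for 24 hr. Activation was read as luciferase luminescence.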

[16] = target: Nuclear receptor subfamily 1 group I member 2 (Homo sapiens) (UniProt O75469); experiment: CYP3A4 induction through human pregnane X receptor (PXR) by small molecules, qHTS assay (AID 1346984); further: nearly all actives have a fitted effect of over 40% in size
Outline: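 Human PXR activation is tracked via CYP3A4 promoter-luciferase in DPX-2 (HepG2) cells. Compounds treat cells for 24hr at 37C, and luminescence is read after One-Glo.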

Compound	outcome [1]	Potency [2]	Potency [3]	Potency [4]	Potency [5]	Potency [6]	Potency [7]	Potency [8]	Potency [9]	Potency [10]	Potency [11]	Potency [12]	outcome [13]	max activation [14] [%]	Potency [15]	Potency [16]
COc1ccc2c(c1)c(CC(=O)OCC(=O)O)c(C)n2C(=O)c1ccc(Cl)cc1	inactive	inactive	inactive	inactive	inactive	inactive	inactive	inactive	inactive	inactive	inactive	–	–	–	–	–
CCO[Si](CCC1CCC2OC2C1)(OCC)OCC (configuration not stated)	inactive	inactive	inactive	inactive	inactive	inactive	inactive	inactive	–	inactive	inactive	inactive	–	–	–	–
CCCCC/C=C\CCC=O	inactive	inactive	inactive	inactive	inactive	inactive	inactive	63.3 µM (active)	–	inactive	–	–	–	–	–	–
CCCN1CCCC[C@H]1C(=O)Nc1c(C)cccc1C	inactive	inactive	inactive	inactive	inactive	–	4.9 µM (active)	inactive	inactive	inactive	–	inactive	inactive	0.29	–	–
Cn1cc(S(C)=O)c(=O)c2ccc(F)cc21 (configuration not stated)	inactive	inactive	inactive	inactive	inactive	inactive	inactive	inactive	–	inactive	inactive	inactive	–	–	–	–
O=C(O)CCCl	inactive	inactive	inactive	inactive	inactive	61.9 µM (active)	inactive	inactive	–	–	–	inactive	–	–	–	–
COc1ccc(CCN(C)CCCC(C#N)(c2cc(OC)c(OC)c(OC)c2)C(C)C)cc1OC (configuration not stated)	inactive	26.6 µM (active)	inactive	inactive	–	4.73 µM (active)	–	inactive	inactive	7.56 µM (active)	–	–	inactive	–	–	–
CC(C)(C)c1nnc(NS(=O)(=O)c2ccccc2)s1	inactive	inactive	inactive	inactive	inactive	11.9 µM (active)	inactive	inactive	inactive	–	inactive	27.5 µM (active)	–	–	–	–
N#Cc1ccc(C2CCCc3cncn32)cc1 (configuration not stated)	inactive	inactive	inactive	inactive	–	inactive	–	12.7 µM (active)	–	inactive	–	–	inactive	–	–	–
Cc1sccc1Br	inactive	inactive	inactive	inactive	inactive	inactive	inactive	inactive	–	inactive	inactive	inactive	–	–	–	–
COc1cc(C(=O)N2CCCCCCC2)cc(OC)c1OC	inactive	inactive	inactive	inactive	inactive	–	inactive	21.9 µM (active)	inactive	inactive	–	inactive	inactive	-0.931	15.8 µM (active)	–
O=C(O)CCCc1ccccc1	inactive	inactive	inactive	inactive	inactive	inactive	inactive	inactive	inactive	inactive	inactive	inactive	–	–	–	–
CCN1CCC[C@H]1CNC(=O)c1c(O)c(Cl)cc(Cl)c1OC	inactive	inactive	inactive	inactive	inactive	–	–	inactive	–	inactive	inactive	inactive	inactive	-0.579	–	inactive
COCCCOCCCOC	inactive	inactive	inactive	inactive	inactive	inactive	–	inactive	–	–	inactive	inactive	inactive	–	–	–
CC1(C)CO[C@@H](CC(=O)O)CN1	inactive	inactive	inactive	inactive	inactive	inactive	inactive	inactive	–	inactive	inactive	inactive	–	-0.675	inactive	inactive
Nc1cc(=O)[nH]c(N)n1	inactive	inactive	inactive	inactive	inactive	inactive	–	inactive	inactive	inactive	inactive	inactive	inactive	–	–	–
CCc1cccc2c(CCO)c[nH]c12	inactive	inactive	inactive	inactive	inactive	inactive	–	17.4 µM (active)	7.76 µM (active)	inactive	inactive	–	inactive	–	–	–
CCS(=O)(=O)c1ccc(OC)c(C(=O)OC)c1	inactive	inactive	inactive	inactive	inactive	inactive	inactive	inactive	inactive	inactive	inactive	inactive	–	–	–	–
CCCCOCCOCCOCc1cc2c(cc1CCC)OCO2	inactive	inactive	inactive	inactive	inactive	–	–	–	–	–	–	–	inactive	-0.229	–	–
O=C(O)CNC(=O)c1ccc([N+](=O)[O-])cc1	inactive	inactive	inactive	inactive	inactive	inactive	–	inactive	–	inactive	inactive	inactive	inactive	–	–	–
CCCCCCOC(=O)CCCCC(=O)OCCCCCC	inactive	inactive	inactive	inactive	inactive	inactive	inactive	inactive	–	inactive	inactive	31.7 µM (active)	–	–	–	–

Source: PubChem BioAssay (Tox21)
